{"source": "the supplement of paper PMC12636033", "note": "± gives the standard deviation of the averaged measurements. Whole data set: some 33,000 sequences, median “E-score (rank enrichment, -0.5 to 0.5)” near -0.0043, cut for the highest 2% near 0.24. The entries come from a sample that favours the highest values as a whole.", "data": [{"system": "2Sp-muMax20 (muMax20 with two 2,6-bis(methyl)pyridine Cys staples)", "assay": "PBM 8-mer E-score (E-score (rank enrichment, -0.5 to 0.5)); higher = stronger preferential binding", "description": "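Protein binding microarray (universal PBM chip covering all 10-mers in fixed probe flanks) with chemically synthesized human Max(13-93) bHLH-LZ analogs (not full-length Max) bearing noncanonical residues (hArg, Tha, Aib, Nle at 65) and aromatic Cys staples. Read-out per 8-mer (and its reverse complement): E-score (rank-based enrichment, -0.5 to 0.5) and Z-score of median probe intensity.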", "values": [{"sequence": "CCGGGCTA", "PBM 8-mer E-score": "-0.277 ± 0.0046"}, {"sequence": "TAGGGACA", "PBM 8-mer E-score": "-0.0107 ± 0.063"}, {"sequence": "CTTTAATA", "PBM 8-mer E-score": "0.207 ± 0.016"}, {"sequence": "CACATATG", "PBM 8-mer E-score": "0.112 ± 0.013"}, {"sequence": "CACAACGG", "PBM 8-mer E-score": "-0.145 ± 0.066"}, {"sequence": "CGCGCCAC", "PBM 8-mer E-score": "0.0139 ± 0.054"}, {"sequence": "GTAGTTGA", "PBM 8-mer E-score": "0.116 ± 0.0092"}, {"sequence": "ACAATAAT", "PBM 8-mer E-score": "0.275 ± 0.043"}, {"sequence": "CTTCTTAA", "PBM 8-mer E-score": "0.126 ± 0.15"}, {"sequence": "CGTACACG", "PBM 8-mer E-score": "0.134 ± 0.035"}, {"sequence": "ATCACCAC", "PBM 8-mer E-score": "0.276 ± 0.0035"}, {"sequence": "TAATTATA", "PBM 8-mer E-score": "0.245 ± 0.027"}, {"sequence": "ACAAGTAG", "PBM 8-mer E-score": "0.00901 ± 0.018"}, {"sequence": "CCCCCTCC", "PBM 8-mer E-score": "-0.0372 ± 0.049"}, {"sequence": "GTTAAATA", "PBM 8-mer E-score": "0.296 ± 0.026"}, {"sequence": "CCACTTTC", "PBM 8-mer E-score": "0.123 ± 0.028"}, {"sequence": "ATTCGAGC", "PBM 8-mer E-score": "-0.0718 ± 0.14"}, {"sequence": "GAATGACA", "PBM 8-mer E-score": "-0.0425 ± 0.0067"}, {"sequence": "ATCAAGAC", "PBM 8-mer E-score": "-0.00991 ± 0.011"}, {"sequence": "ATGCGTAC", "PBM 8-mer E-score": "0.00487 ± 0.0049"}, {"sequence": "AAAGCTAT", "PBM 8-mer E-score": "0.0921 ± 0.032"}, {"sequence": "ATAGTAAT", "PBM 8-mer E-score": "0.19 ± 0.084"}, {"sequence": "TAGCGCTA", "PBM 8-mer E-score": "-0.00743 ± 0.0017"}, {"sequence": "TACTTCAA", "PBM 8-mer E-score": "0.243 ± 0.013"}, {"sequence": "GTCAAATA", "PBM 8-mer E-score": "0.163 ± 0.093"}, {"sequence": "CCTGGCTC", "PBM 8-mer E-score": "-0.193 ± 0.028"}, {"sequence": "CCATTATC", "PBM 8-mer E-score": "0.157 ± 0.04"}, {"sequence": "CACTGTGC", "PBM 8-mer E-score": "-0.123 ± 0.011"}, {"sequence": "AGCCCACC", "PBM 8-mer E-score": "-0.0175 ± 0.041"}, {"sequence": "GCAATTGC", "PBM 8-mer E-score": "0.242 ± 0.013"}, {"sequence": "CTCTCAGA", "PBM 8-mer E-score": "-0.148 ± 0.12"}, {"sequence": "CCTTCTCC", "PBM 8-mer E-score": "-0.1487 ± 0.00034"}, {"sequence": "CAAATCAA", "PBM 8-mer E-score": "0.237 ± 0.0084"}, {"sequence": "CGCGCGTA", "PBM 8-mer E-score": "0.176 ± 0.021"}, {"sequence": "CTCATGAC", "PBM 8-mer E-score": "0.0229 ± 0.022"}, {"sequence": "AAGCATGC", "PBM 8-mer E-score": "0.309 ± 0.047"}, {"sequence": "CTTTTGTA", "PBM 8-mer E-score": "0.0481 ± 0.15"}, {"sequence": "CATATACG", "PBM 8-mer E-score": "0.0657 ± 0.013"}, {"sequence": "CGCGCGCC", "PBM 8-mer E-score": "0.243 ± 0.006"}, {"sequence": "CACAGGGC", "PBM 8-mer E-score": "-0.258 ± 0.027"}, {"sequence": "ACCGCATG", "PBM 8-mer E-score": "0.132 ± 0.074"}, {"sequence": "ACGCCCCA", "PBM 8-mer E-score": "0.284 ± 0.013"}, {"sequence": "GTAGTATA", "PBM 8-mer E-score": "0.236 ± 0.045"}, {"sequence": "ATGTTTAG", "PBM 8-mer E-score": "0.22 ± 0.022"}, {"sequence": "GCAAAGCA", "PBM 8-mer E-score": "0.155 ± 0.058"}, {"sequence": "ATGAGCAG", "PBM 8-mer E-score": "0.0835 ± 0.083"}, {"sequence": "GATGCACA", "PBM 8-mer E-score": "0.0774 ± 0.012"}, {"sequence": "ATAACTTA", "PBM 8-mer E-score": "0.14 ± 0.043"}, {"sequence": "ACATGTCT", "PBM 8-mer E-score": "0.251 ± 0.006"}, {"sequence": "GAGCATGA", "PBM 8-mer E-score": "0.154 ± 0.055"}, {"sequence": "ATCACATC", "PBM 8-mer E-score": "0.0931 ± 0.021"}, {"sequence": "GCACCCCA", "PBM 8-mer E-score": "0.128 ± 0.071"}, {"sequence": "CACGTGGA", "PBM 8-mer E-score": "0.398 ± 0.033"}, {"sequence": "AGGCTCAC", "PBM 8-mer E-score": "-0.168 ± 0.071"}, {"sequence": "AGCATGCG", "PBM 8-mer E-score": "0.275 ± 0.0033"}, {"sequence": "TCCACCCA", "PBM 8-mer E-score": "0.00246 ± 0.039"}, {"sequence": "CGAATCAA", "PBM 8-mer E-score": "0.241 ± 0.054"}, {"sequence": "AATAACAT", "PBM 8-mer E-score": "0.221 ± 0.13"}, {"sequence": "CGTGGCAA", "PBM 8-mer E-score": "-0.135 ± 0.016"}, {"sequence": "GTACCATA", "PBM 8-mer E-score": "-0.00352 ± 0.14"}, {"sequence": "ATATTCAC", "PBM 8-mer E-score": "0.109 ± 0.072"}, {"sequence": "AACGGCCC", "PBM 8-mer E-score": "-0.372 ± 0.037"}, {"sequence": "GAGACCCA", "PBM 8-mer E-score": "-0.1 ± 0.07"}, {"sequence": "CACGACGG", "PBM 8-mer E-score": "0.0169 ± 0.013"}, {"sequence": "TACTATAA", "PBM 8-mer E-score": "0.261 ± 0.011"}, {"sequence": "AGTCGGGC", "PBM 8-mer E-score": "-0.144 ± 0.022"}, {"sequence": "AGCACCGA", "PBM 8-mer E-score": "-0.129 ± 0.026"}, {"sequence": "CTCGATCA", "PBM 8-mer E-score": "0.0252 ± 0.013"}, {"sequence": "CCACGTGC", "PBM 8-mer E-score": "0.431 ± 0.00066"}, {"sequence": "ATATATGA", "PBM 8-mer E-score": "0.293 ± 0.049"}, {"sequence": "ATAAATAA", "PBM 8-mer E-score": "0.171 ± 0.053"}, {"sequence": "ACGTTACT", "PBM 8-mer E-score": "0.097 ± 0.078"}, {"sequence": "AACAATTC", "PBM 8-mer E-score": "0.166 ± 0.067"}, {"sequence": "AATCCACT", "PBM 8-mer E-score": "-0.0636 ± 0.11"}, {"sequence": "ATACAGCA", "PBM 8-mer E-score": "0.2373 ± 0.0021"}, {"sequence": "CATCTAGC", "PBM 8-mer E-score": "0.114 ± 0.045"}, {"sequence": "AAGGTTTA", "PBM 8-mer E-score": "-0.18 ± 0.048"}, {"sequence": "ACTGAGGG", "PBM 8-mer E-score": "-0.0464 ± 0.034"}, {"sequence": "ATAAGGAC", "PBM 8-mer E-score": "0.0211 ± 0.092"}, {"sequence": "ATCGATCA", "PBM 8-mer E-score": "0.0704 ± 0.044"}, {"sequence": "CATGAGCA", "PBM 8-mer E-score": "-0.0267 ± 0.017"}, {"sequence": "ATCCAGTC", "PBM 8-mer E-score": "-0.0864 ± 0.015"}, {"sequence": "ATCCCCTA", "PBM 8-mer E-score": "0.282 ± 0.019"}, {"sequence": "CCTGAAGC", "PBM 8-mer E-score": "-0.0531 ± 0.025"}, {"sequence": "AAGCGGCA", "PBM 8-mer E-score": "-0.0432 ± 0.047"}, {"sequence": "AACTATTC", "PBM 8-mer E-score": "-0.0563 ± 0.067"}, {"sequence": "GCGTGCAC", "PBM 8-mer E-score": "0.204 ± 0.017"}, {"sequence": "ATATTTCC", "PBM 8-mer E-score": "0.0705 ± 0.11"}, {"sequence": "GCGCACTA", "PBM 8-mer E-score": "0.0235 ± 0.033"}, {"sequence": "ATGTAATA", "PBM 8-mer E-score": "0.278 ± 0.0077"}, {"sequence": "TAATACGA", "PBM 8-mer E-score": "-0.0384 ± 0.02"}, {"sequence": "ACACACTA", "PBM 8-mer E-score": "0.158 ± 0.0088"}, {"sequence": "ATTCTACG", "PBM 8-mer E-score": "0.228 ± 0.01"}, {"sequence": "TATGGGGA", "PBM 8-mer E-score": "0.283 ± 0.028"}, {"sequence": "CTGCAATA", "PBM 8-mer E-score": "0.0295 ± 0.0051"}, {"sequence": "TCATCTAA", "PBM 8-mer E-score": "0.00256 ± 0.03"}, {"sequence": "CTATAAAA", "PBM 8-mer E-score": "-0.0627 ± 0.04"}, {"sequence": "ACCACGTC", "PBM 8-mer E-score": "-0.0398 ± 0.011"}, {"sequence": "CGATATAA", "PBM 8-mer E-score": "0.24 ± 0.0019"}, {"sequence": "CCCCCACA", "PBM 8-mer E-score": "-0.205 ± 0.084"}, {"sequence": "GTACAGTA", "PBM 8-mer E-score": "0.137 ± 0.034"}, {"sequence": "AAAGCGCA", "PBM 8-mer E-score": "0.18 ± 0.0096"}, {"sequence": "AATGCATT", "PBM 8-mer E-score": "0.356 ± 0.017"}, {"sequence": "ATTATAAT", "PBM 8-mer E-score": "0.169 ± 0.1"}, {"sequence": "CGAAGAAA", "PBM 8-mer E-score": "0.223 ± 0.059"}, {"sequence": "AAATAGGT", "PBM 8-mer E-score": "0.241 ± 0.0095"}, {"sequence": "CTATGAGC", "PBM 8-mer E-score": "-0.0207 ± 0.088"}, {"sequence": "ACACAAAA", "PBM 8-mer E-score": "0.172 ± 0.045"}, {"sequence": "ACGTGCCG", "PBM 8-mer E-score": "0.0769 ± 0.0064"}, {"sequence": "ATAGCATA", "PBM 8-mer E-score": "0.204 ± 0.038"}, {"sequence": "CACGCGCA", "PBM 8-mer E-score": "0.0178 ± 0.093"}, {"sequence": "ATAACGTG", "PBM 8-mer E-score": "0.293 ± 0.018"}, {"sequence": "AAGATCTG", "PBM 8-mer E-score": "0.0472 ± 0.038"}, {"sequence": "GGCCTCGA", "PBM 8-mer E-score": "-0.238 ± 0.045"}]}]}
